Measurements: PubChem BioAssay (NCI)
About 79,000 compounds went through this panel and 15% of them were active in at least one assay; those are over-represented in the sample as a whole. Values without a mark were called inactive. Active and inactive are the calls of the source. Cut-off read from the data, not from the text of the source: active = growth inhibition above about 70%; inactive = the rest.

What was measured:
[1] = NCI Yeast Anticancer Drug Screen. Data for the rad50 strain (AID 155);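 note: 0% = growth of vehicle-only cultures of the same strain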; details: S. cerevisiae rad50 strain growth inhibition; at 50.0 µM; active compounds read high
Summary of the method: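 Yeast carrying a defined DNA repair defect were exposed to test compounds, and growth was compared with vehicle-treated controls to give percent inhibition.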

[2] = NCI Yeast Anticancer Drug Screen. Data for the mec2-1 strain (AID 157); details: S. cerevisiae mec2-1 strain, at 50.0 µM, active compounds read high
Summary of the method: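 Strain: mec2-1 (DNA repair/cell cycle alteration). Compound exposure, then growth measured; inhibition expressed relative to vehicle.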

[3] = NCI Yeast Anticancer Drug Screen. Data for the sgs1 mgt1 strain (AID 161);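 note: 0% = growth of cultures given vehicle only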; details: S. cerevisiae sgs1 mgt1 strain, at 50.0 µM, active compounds read high
Summary of the method: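 Genetically altered yeast, compound exposure, growth inhibition relative to vehicle.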

[4] = NCI Yeast Anticancer Drug Screen. Data for the cln2 rad14 strain (AID 165);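 note: 0% = growth equal to vehicle treated cultures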; details: S. cerevisiae cln2 rad14 strain, at 50.0 µM, active compounds read high
Summary of the method: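 Compounds are applied to the cln2 rad14 yeast strain, and growth is then compared with that of vehicle-treated cultures to give inhibition.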

[5] = NCI Yeast Anticancer Drug Screen. Data for the bub3 strain (AID 167); details: S. cerevisiae bub3 mutant strain, at 50.0 µM, active compounds read high
Summary of the method: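 Compounds were applied to a genetically altered yeast strain carrying a cell-cycle control defect. Growth inhibition was scored against vehicle-treated controls.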

[6] = NCI Yeast Anticancer Drug Screen. Data for the mlh1 rad18 strain (AID 175); details: S. cerevisiae mlh1 rad18 strain growth inhibition; at 50.0 µM; active compounds read high
Summary of the method: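 Read-out is yeast growth inhibition, calculated against vehicle-only controls. The compound was applied to a strain engineered with DNA damage repair alterations.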

## Cc1c2ccccc2c(C)n2c1nc1cc3ccccc3cc12
[1]
  growth inhibition: 9.8%
[2]
  growth inhibition: 11.9%
[3]
  growth inhibition: 11.8%
[4]
  growth inhibition: 8.55%
[5]
  growth inhibition: 4.65%
[6]
  growth inhibition: 28.6%

## O=c1[nH]c(-c2ccccc2N=NN2CCCCC2)nc2ccccc12
[1]
  growth inhibition: -4.05%
[2]
  growth inhibition: -2.35%
[3]
  growth inhibition: -2.6%
[4]
  growth inhibition: -11.8%
[5]
  growth inhibition: -4.45%
[6]
  growth inhibition: 1.8%

## CC1OC(OC2C(Oc3cc(O)c4c(c3)O[C@H](c3ccc(O)cc3)CC4=O)OC(CO)C(O)C2O)C(O)C(O)C1O (stereo partly drawn)
[1]
  growth inhibition: 5.65%
[2]
  growth inhibition: -12%
[3]
  growth inhibition: -5.65%
[4]
  growth inhibition: -3.6%
[5]
  growth inhibition: -0.1%
[6]
  growth inhibition: -46.2%

## CCC(=O)SCC[N+](C)(C)C
[1]
  growth inhibition: 16.1%
[2]
  growth inhibition: -30.8%
[3]
  growth inhibition: 0.2%
[4]
  growth inhibition: 8.8%
[5]
  growth inhibition: 27.6%
[6]
  growth inhibition: 4.55%

## CCCCc1c(OCC)cc2n(CC)c3ccccc3n2c1=O
[1]
  growth inhibition: -8.45%
[2]
  growth inhibition: -9.85%
[3]
  growth inhibition: 0.8%
[4]
  growth inhibition: -10.9%
[5]
  growth inhibition: -45%
[6]
  growth inhibition: -11.9%

## CCOC(=O)C(NC(N)=O)C(=O)OCC
[1]
  growth inhibition: -1.05%
[2]
  growth inhibition: 15%
[3]
  growth inhibition: 0.95%
[4]
  growth inhibition: -34.7%
[5]
  growth inhibition: 21.9%
[6]
  growth inhibition: 4.7%

## COc1c(Br)cc(Br)cc1Br
[1]
  growth inhibition: -1.45%
[2]
  growth inhibition: -5.7%
[3]
  growth inhibition: 14.2%
[4]
  growth inhibition: -47.1%
[5]
  growth inhibition: -10.8%
[6]
  growth inhibition: 6.05%

## C/C(CC(=O)Nc1ccccc1[N+](=O)[O-])=N\NC(N)=O
[1]
  growth inhibition: 14.1%
[2]
  growth inhibition: -15.8%
[3]
  growth inhibition: -18.1%
[4]
  growth inhibition: 27.4%
[5]
  growth inhibition: -23.1%
[6]
  growth inhibition: -2.9%

## CC(C)=CCS(=O)c1ccccc1NC1=CC(=O)CC(C)(C)C1 (stereo not drawn)
[1]
  growth inhibition: -16.2%
[2]
  growth inhibition: -26.1%
[3]
  growth inhibition: -37.6%
[4]
  growth inhibition: -7.55%
[5]
  growth inhibition: -5.8%
[6]
  growth inhibition: -3.55%

## CCCCCCCCCCCCCCCCCC
[1]
  growth inhibition: -9.7%
[2]
  growth inhibition: -6.9%
[3]
  growth inhibition: -16.2%
[4]
  growth inhibition: 6.7%
[5]
  growth inhibition: 0.25%
[6]
  growth inhibition: -2.15%

## Cc1ccc(C(=O)/C=C/c2ccc(N(C)C)cc2)cc1
[1]
  growth inhibition: 38.8%
[2]
  growth inhibition: 1.95%
[3]
  growth inhibition: 34.8%
[4]
  growth inhibition: 30.9%
[5]
  growth inhibition: 29.4%
[6]
  growth inhibition: 43.8%

## CS(=O)(=O)c1nc(Cl)c2[nH]c(Cl)nc2n1
[1]
  growth inhibition: 16.9%
[2]
  growth inhibition: -19.5%
[3]
  growth inhibition: 5.35%
[4]
  growth inhibition: -11.3%
[5]
  growth inhibition: 12.2%
[6]
  growth inhibition: 22%

## C=COC(=O)C=C
[1]
  growth inhibition: -3.1%
[2]
  growth inhibition: 9.15%
[3]
  growth inhibition: -3.2%
[4]
  growth inhibition: -0.2%
[5]
  growth inhibition: 13.9%
[6]
  growth inhibition: -9.15%

## CCN(CC)CCCCCOC(=O)c1ccccc1
[1]
  growth inhibition: 23.2%
[2]
  growth inhibition: 28.2%
[3]
  growth inhibition: 48.5%
[4]
  growth inhibition: 40%
[5]
  growth inhibition: 43.4%
[6]
  growth inhibition: 18.6%

## O=[N+]([O-])c1ccc(/C=C(/c2ccc([N+](=O)[O-])o2)S(=O)(=O)c2ccccc2)o1
[1]
  growth inhibition: 86% (active)
[2]
  growth inhibition: 67.7%
[3]
  growth inhibition: 92.1% (active)
[4]
  growth inhibition: 71.1% (active)
[5]
  growth inhibition: 61%
[6]
  growth inhibition: 90.2% (active)

## COC(=O)NN1C(C)=C(C(=O)OC)C2(C#N)C(C(=O)OC)=C(C)N(NC(=O)OC)C12N (stereo not drawn)
[1]
  growth inhibition: -14.4%
[2]
  growth inhibition: -26.6%
[3]
  growth inhibition: -56%
[4]
  growth inhibition: 9.85%
[5]
  growth inhibition: 10.2%
[6]
  growth inhibition: -18.4%

## O=C(CN1C(=O)c2ccccc2C1=O)NCCO
[1]
  growth inhibition: -26.8%
[2]
  growth inhibition: -29.1%
[3]
  growth inhibition: -11.8%
[4]
  growth inhibition: -11.7%
[5]
  growth inhibition: -29.1%
[6]
  growth inhibition: -17.2%

## O=C(Oc1ccc([N+](=O)[O-])cc1)C1CCCN1C(=O)OCc1ccccc1 (stereo not drawn)
[1]
  growth inhibition: -6.55%
[2]
  growth inhibition: -13.7%
[3]
  growth inhibition: 7.55%
[4]
  growth inhibition: 8.5%
[5]
  growth inhibition: 7.2%
[6]
  growth inhibition: 0.15%

## CCC(=O)OCCN(C(=O)CC)c1ccccc1
[1]
  growth inhibition: 35.6%
[2]
  growth inhibition: 5.75%
[3]
  growth inhibition: 22.2%
[4]
  growth inhibition: -2.5%
[5]
  growth inhibition: -0.05%
[6]
  growth inhibition: 31.4%

## CCOC(=S)Sc1ccc2c(c1)-c1ccc(F)cc1C2=O
[1]
  growth inhibition: 7%
[2]
  growth inhibition: 6.3%
[3]
  growth inhibition: 2.1%
[4]
  growth inhibition: 10.2%
[5]
  growth inhibition: -3.85%
[6]
  growth inhibition: -1.65%

## Oc1c(CN2CCN(c3ccccc3)CC2)cc(Br)c2cccnc12
[1]
  growth inhibition: 34%
[2]
  growth inhibition: 19.9%
[3]
  growth inhibition: 41.4%
[4]
  growth inhibition: -0.3%
[5]
  growth inhibition: 9.4%
[6]
  growth inhibition: 39.6%

## C=CCn1c(C23CC4CC(CC(C4)C2)C3)n[nH]c1=S
[1]
  growth inhibition: 27.6%
[2]
  growth inhibition: 37.7%
[3]
  growth inhibition: -8.45%
[4]
  growth inhibition: 19.2%
[5]
  growth inhibition: 3.55%
[6]
  growth inhibition: -26.3%

## Nc1ncnc(N)c1NC(=O)CCCCc1ccccc1
[1]
  growth inhibition: 4.25%
[2]
  growth inhibition: -12.2%
[3]
  growth inhibition: -13.2%
[4]
  growth inhibition: 4.8%
[5]
  growth inhibition: 1.4%
[6]
  growth inhibition: -5.9%

## CCCCCCCc1c(C)c2ccc(OC)cc2[nH]c1=O
[1]
  growth inhibition: -9.8%
[2]
  growth inhibition: -29.1%
[3]
  growth inhibition: -5.8%
[4]
  growth inhibition: -5%
[5]
  growth inhibition: -6.85%
[6]
  growth inhibition: -5.15%

## CCOc1cc(F)cc([N+](=O)[O-])c1
[1]
  growth inhibition: -11.6%
[2]
  growth inhibition: 5.3%
[3]
  growth inhibition: -20.9%
[4]
  growth inhibition: -14.9%
[5]
  growth inhibition: 19.1%
[6]
  growth inhibition: 5.7%

## O=C(Cc1nc2ccc(Cl)cc2[nH]c1=O)c1ccncc1
[1]
  growth inhibition: -2.8%
[2]
  growth inhibition: -11.6%
[3]
  growth inhibition: -3.55%
[4]
  growth inhibition: 8.1%
[5]
  growth inhibition: -24.1%
[6]
  growth inhibition: 20.8%

## COC(=O)N1C(c2ccccc2)(c2ccccc2)CS1(=O)=O
[1]
  growth inhibition: 15.2%
[2]
  growth inhibition: 10.1%
[3]
  growth inhibition: 9.3%
[4]
  growth inhibition: 15.6%
[5]
  growth inhibition: 11.8%
[6]
  growth inhibition: 5.25%

## CC1(C)C2CCC(OC(=O)c3ccc([N+](=O)[O-])cc3)C1C2 (stereo not drawn)
[1]
  growth inhibition: 7.25%
[2]
  growth inhibition: -5.15%
[3]
  growth inhibition: 3.5%
[4]
  growth inhibition: -8.1%
[5]
  growth inhibition: 9.95%
[6]
  growth inhibition: -20.8%

## CC(=O)c1nc2ccccc2n1CC(=O)c1ccc(Cl)cc1
[1]
  growth inhibition: -9.25%
[2]
  growth inhibition: 11.3%
[3]
  growth inhibition: 18.9%
[4]
  growth inhibition: 12.6%
[5]
  growth inhibition: 43.7%
[6]
  growth inhibition: -3.55%

## CCC(C(C)=O)C(C)=O
[1]
  growth inhibition: -46.2%
[2]
  growth inhibition: -71.5%
[3]
  growth inhibition: -43.5%
[4]
  growth inhibition: -24.2%
[5]
  growth inhibition: -56.6%
[6]
  growth inhibition: -34.4%

## COC(=O)/C=C/CCBr
[1]
  growth inhibition: -13%
[2]
  growth inhibition: -22.1%
[3]
  growth inhibition: -17.6%
[4]
  growth inhibition: -39.1%
[5]
  growth inhibition: -5.2%
[6]
  growth inhibition: -11.5%

## CCC(=O)c1cc(-c2ccccc2)nc2ccc(OC)cc12
[1]
  growth inhibition: 2.6%
[2]
  growth inhibition: 1.2%
[3]
  growth inhibition: 11.5%
[4]
  growth inhibition: -23.4%
[5]
  growth inhibition: -12.2%
[6]
  growth inhibition: -24.4%

## O=C(NC(=O)c1ccc([N+](=O)[O-])cc1)Nc1ccccc1
[1]
  growth inhibition: 10.3%
[2]
  growth inhibition: -4.35%
[3]
  growth inhibition: -1.4%
[4]
  growth inhibition: -25.4%
[5]
  growth inhibition: -14.8%
[6]
  growth inhibition: 5%

## COc1c2occc2c(N)c2ccc(=O)oc12
[1]
  growth inhibition: -5.95%
[2]
  growth inhibition: -4.4%
[3]
  growth inhibition: -8.2%
[4]
  growth inhibition: -14.5%
[5]
  growth inhibition: -1.55%
[6]
  growth inhibition: -9.95%

## COc1cc(C(C)Cl)ccc1OC(=O)c1ccccc1 (stereo not drawn)
[1]
  growth inhibition: 10.8%
[2]
  growth inhibition: -5%
[3]
  growth inhibition: 3.95%
[4]
  growth inhibition: -10.2%
[5]
  growth inhibition: 12.2%
[6]
  growth inhibition: 4.5%

## OCC1OC(n2cnc3c([Se]Cc4ccccn4)ncnc32)C(O)C1O (stereo not drawn)
[1]
  growth inhibition: 40%
[2]
  growth inhibition: -0.6%
[3]
  growth inhibition: 32%
[4]
  growth inhibition: -3.75%
[5]
  growth inhibition: -3.4%
[6]
  growth inhibition: 7.5%

## CC1(C)Nc2cc3c(cc2-n2cccc21)oc1ccccc13
[1]
  growth inhibition: 17.3%
[2]
  growth inhibition: -3.55%
[3]
  growth inhibition: 39.5%
[4]
  growth inhibition: 45.6%
[5]
  growth inhibition: 30.4%
[6]
  growth inhibition: 27.4%

## COC(=O)C1OC(Sc2ncnc3nc[nH]c23)C(O)C(O)C1O (stereo not drawn)
[1]
  growth inhibition: 3.15%
[2]
  growth inhibition: 1.6%
[3]
  growth inhibition: -0.85%
[4]
  growth inhibition: 17.4%
[5]
  growth inhibition: 7.3%
[6]
  growth inhibition: 4.9%
